This is part of a sample that, as a whole, favours compounds with a hit. Of some 83,000 tested, about 20% had one in any assay.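 In brief: 96-well plates, 48 h treatment, single concentration, percent growth endpoint.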 Values without a mark were called inactive. Active and inactive are the calls of the source. Rule for the calls: active = growth percent below 10; inactive = the rest.
Experiments:
Test in all cases: NCI-60 one-dose screen, 48 h (100 = growth as untreated, 0 = no growth, -100 = all killed)
Details in all cases: 10 µM unless noted
SK-MEL-2 melanoma = test system: SK-MEL-2 melanoma
EKVX NSCLC = test system: EKVX NSCLC
SN12C renal = test system: SN12C renal
UO-31 renal = test system: UO-31 renal
TK-10 renal = test system: TK-10 renal
ACHN renal = test system: ACHN renal
CAKI-1 renal = test system: CAKI-1 renal
A498 renal = test system: A498 renal
CCRF-CEM leukemia = test system: CCRF-CEM leukemia
MOLT-4 leukemia = test system: MOLT-4 leukemia
SR leukemia = test system: SR leukemia
RPMI-8226 leukemia = test system: RPMI-8226 leukemia
OVCAR-8 ovarian = test system: OVCAR-8 ovarian
OVCAR-5 ovarian = test system: OVCAR-5 ovarian
OVCAR-4 ovarian = test system: OVCAR-4 ovarian
OVCAR-3 ovarian = test system: OVCAR-3 ovarian
HS 578T breast = test system: HS 578T breast
NCI/ADR-RES ovarian = test system: NCI/ADR-RES ovarian
SK-OV-3 ovarian = test system: SK-OV-3 ovarian
IGROV1 ovarian = test system: IGROV1 ovarian

SMILES | growth (SK-MEL-2 melanoma) | growth (EKVX NSCLC) | growth (SN12C renal) | growth (UO-31 renal) | growth (TK-10 renal) | growth (ACHN renal) | growth (CAKI-1 renal) | growth (A498 renal) | growth (CCRF-CEM leukemia) | growth (MOLT-4 leukemia) | growth (SR leukemia) | growth (RPMI-8226 leukemia) | growth (OVCAR-8 ovarian) | growth (OVCAR-5 ovarian) | growth (OVCAR-4 ovarian) | growth (OVCAR-3 ovarian) | growth (HS 578T breast) | growth (NCI/ADR-RES ovarian) | growth (SK-OV-3 ovarian) | growth (IGROV1 ovarian)
Cn1c(=O)c2[nH]c(CCCc3nc4c([nH]3)c(=O)n(C)c(=O)n4C)nc2n(C)c1=O | 109% | 113% | 103% | 102% | 118% | 103% | 108% | 142% | 124% | 136% | 129% | 107% | 90.4% | 122% | 118% | 128% | 116% | 109% |  | 
COc1ccc(-c2nc(SC)nc(N3CCOCC3)c2C#N)cc1 | 101% | 97.7% | 96.5% | 67.4% | 97.5% | 94.3% | 81.4% | 63.1% | 88.7% | 87.6% | 78.9% | 91.2% | 98.1% | 99.7% | 100% | 98.5% | 98.4% | 94% | 89.4% | 85%
CC(C)CCSc1nc(NNC(N)=O)c(C#N)c(-c2ccccc2)n1 | 107% | 99.9% | 95% | 85.1% | 105% | 97% | 93.7% | 105% | 100% | 110% | 105% | 99.4% | 104% | 97.8% | 113% | 108% | 112% | 102% | 107% | 103%
O=C(NCCc1ccccn1)OCc1nc2nc(Cl)nc(N3CCOCC3)c2[nH]1 | -16% (active) | 72.4% | 28.6% | 31.8% | -29.4% (active) | -94.9% (active) | 7.47% (active) | -9.02% (active) | 0.909% (active) | 4.05% (active) | -23.3% (active) | -23.8% (active) | -0.399% (active) | 69.9% | 28.6% | -79.5% (active) | 16.5% | 16.6% | 30.1% | 23.9%
c1ccc(C2CC(c3cccc(Nc4ccncc4)c3)=NN2c2ccccc2)cc1 (configuration not stated) | 103% | 91.4% | 77.9% | 70.3% | 98.9% | 90.1% | 61.8% | 83.2% | 56.9% | 18% | 5.55% (active) | 16.2% | 68.5% | 81.6% | 67.5% | 78.3% | 82.5% | 74.2% | 84.1% | 62.6%
COc1ccc(C(=O)c2cc3c(N)c(C(=O)Nc4cccc(Cl)c4C)sc3nc2C)cc1 | 36.9% | 39.6% | 20.3% | 21.7% | 50.9% | 24.1% | 15.6% | -12.4% (active) | 5.42% (active) | 8.51% (active) | -27.1% (active) | 1.21% (active) | 5.92% (active) | 40.9% | 39.2% | -5.77% (active) | 15% | 8.86% (active) | 25.9% | 24.8%
COc1cc(NCCCN(CC(C)C)C2CCCC2)c2ncccc2c1 | 100% | 89.9% | 61.9% | 51% | 93.6% | 41.7% | 76% | 37.1% | 54.1% | 71% | 16.8% | 35.5% | 59.2% | 96.3% | 22.5% | 52.6% |  | 71.8% | 84.6% | 50.6%
S=c1[nH]cccc1-c1nnc2n1Nc1nc3ccc(Cl)cc3cc1CS2 | 96.1% | 93.1% | 102% | 79.6% | 111% | 101% | 81.8% | 107% | 100% | 92.3% | 85.6% | 98.1% | 102% | 95.3% | 101% | 105% | 89.3% | 99.3% | 94.3% | 90.1%

From PubChem BioAssay (NCI)
